The record followed here is PubChem BioAssay AID1508600 (Functional Genomics Laboratory (NCATS/FGL), 2020).

Screen size: about 53,000 sequences; about 3,700 (7%) were called active. Only a selection was taken, and actives are over-represented in it overall. Values without a mark were called inactive.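 Rule for the calls: active = gene knockdowns whose robust z-score for IL-1 alpha signal is at least 2 or at most -2, so actives lie on both sides; inactive = the rest.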

The nature of the experiment: Components of the Cytosolic LPS Sensing Pathway: Gene Identification via Genome-wide siRNA Screen.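 Note: robust z of the log signal after scaling to non-targeting control siRNA wells of the plate.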 Particulars: RAW264.7 macrophages, IL-1a HTRF, actives lie on both sides, screened at 100 nM (by protocol), cells primed 5 h with Pam3CSK4 first. The gist of the method:
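Supernatant IL-1a by HTRF from RAW264.7 cells primed with Pam3CSK4 (5 hours) and transfected with LipidA (24 hour) after 48h siRNA knockdown at 100 nM; cell viability checked with CellTiter-Glo.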
For GCUGAUCCUCUCCCUUCAUTT against Tas2r131, the z-score was -0.463.
As for “GGAAGCAUUGAUUUUCAUCTT against Prok2”, the figure is 1.82; as for GCAAUGGACUGACAUGUCATT against Csdc2, -0.339.
As for GGAUUUGAUUCCGCCAACGTT against Pon2, the figure is -2.03 (active); as for GGUGCUAAAUAAGACAAUGTT against Psma4, -1.76.
As for CCUCUUGAGGUCUCGUCAATT against Fam221b, the figure is -0.0968.
CCCAGAAGGAUCUGCUCUUTT against Defa20: the z-score is -2.17 (active).
For GGGAGAGAACGUGUUCUUCTT against P2rx6, the z-score is -0.477.
In the case of GGAAGGAGGACAGAGGAAUTT against Tmem19 it was 2.34 (active); in that of CCAGAUGCUAUGCUAGGGATT against Clec4a1, -0.0541; in that of GCCGCACGUUUUUGAGUUGTT against Islr2, -0.554.
As for GGCCUUGAAGCAGAAGUCUTT against Gfra1, the z-score is -1.21.
With CCACAGGGAGACAUGAUAUTT against Coprs, the z-score was -0.292.
As for AAAAAACAGCACCCUGAUGTT against Olfr204, the figure is 1.1; as for GGCUGCUUAACCUUGAUAATT against Lrrd1, 0.529; as for GGUUCAGCUGACGUAAAAATT against BC048562, -2.1 (active).
As for GGAACCUUUCAGAAAUAUATT against Calhm5, the figure is -0.53; as for GGAACCAGUAUCCUGACAUTT against Prop1, -0.592.
For CCUUAGGAUUUGAACGCGUTT against Cutc, the z-score was -0.554.
For the sequence GGUGAUCAAGGACAUUUAATT against Psma5, the z-score is 0.0545.
As for GCCACAUUCUUCUCAACCUTT against Tas2r106, the figure is -2.14 (active).
As for CCACUGUGCAAGAAGCACGTT against Ldb3, the figure is -0.129.
In the case of CCCGUAAGGUAACAAACCGTT against Polr3k it was -1.14; in that of GGAAAUUGCUCAAAAAAGGTT against Asb3, 0.725; in that of GCUGAUGUAAGUAUUCUAGTT against Pdcl, 0.1.
Turning to GGUUAAAAAUGCCAUUAGATT against Olfr1233, the z-score is 0.133.
With GGGAGAUGUUUGUUUUCAATT against Mmp16, the z-score was 3.52 (active).
As for CCAAGCUAGUCCUCAAGCUTT against Snapc2, the figure is -1.16.
With CCUGCUUAUUUAUGUACGATT against Tob2, the z-score is 1.27.
As for CCAAUCAACCCUCUAAGCATT against Nphp4, the figure is 0.576; as for CGGAUUAGAAGAGCCAAACTT against Cd59b, 0.352; as for CCUCGAACCAAGAUGUUCATT against Pdzrn3, 0.851.
As for GCCAUUCAAAAAUCAGCCGTT against Ddi2, the figure is -2.02 (active).
As for GGUUCUUGCUGAGAGCAUGTT against Rft1, the figure is 0.943; as for GGAAGAAAUACUACAGCCATT against Ptpn12, -0.733.
Regarding GCUUUACUCCAGAUGGAUCTT against Chaf1b, the z-score was 3.23 (active).
In the case of GGCAUGAAUGAGUUUAUCATT against Vps8 it was -1.12; in that of GCCAAAUGAGUCAGAUACUTT against Ak3, -0.402; in that of GGAUAGCACAGCCCUACAUTT against Kcns1, -0.197.
As for GGAUGCAGAGAAGAAUCUGTT against Psmd6, the figure is -2.65 (active); as for GGGCAAGUAUGGGCAGUUCTT against Ppp1ca, 0.0965.
As to GGAAACUCCGUCCCAAUUGTT against Trim68, the z-score was 1.39.
As for GGUGUUCUACUGUGCAUUATT against 9330132A10Rik, the figure is 0.578; as for GGAAUAAUUGGUGUUAAAGTT against Hnrnpk, 0.346; as for CGGUAGAAGGCUUAGGCAATT against Aox1, -0.922.
GGUACUUUACACUGAACAATT against Serpinb13: the z-score is 2.91 (active).
As for GGGAACAAGGAACUCAAAGTT against Cadm1, the figure is 1.69; as for GGAGCAUCCCGACUACAAGTT against Sox21, 3.54 (active).
As for GCAUUACUUGAGCAAAACATT against Zfp654, the figure is -0.854; as for CCUUAGGCAUGGUCUGGACTT against Gal3st2, 0.897; as for GGUGCUGGAUGAAUUUGGGTT against Zp1, -0.416.
GGAAGUCCAUCUCUUUUGCTT against Olfr56: the z-score was 0.213.
In the case of CCUUAUUUGUCCAUAAAAGTT against Pkdrej it was 2.43 (active).
In the case of AGUUAGCCUUGAGGAGAAUTT against Olfr1512 it was 0.503; in that of CCGGUAUUUAGGAACUGCCTT against Irak2, -1.66.
As for GGAGAUAAAUGUGUAGACCTT against Matn3, the figure is 0.915.
With CGGCACACUAAGAAACGGATT against Odf3l1, the z-score was 0.152.
In the case of GGUCGACAGAUCAAGCCUUTT against Psmb3 it was -2.18 (active); in that of GGGAGUUAUGUUGGUAUCATT against 1700029F12Rik, -1.38; in that of “GGUUACGUGUUUGUAUCUATT against Higd1a”, -0.395.
In the case of CCCUGCUAUCAGCAUCACATT against Hacd3 it was -3.09 (active).
For GGUUCAUGAUGGAUGACAUTT against Bmerb1, the z-score is -1.96.
As for GCAGAUCAGAAGAAAUUUGTT against Jmy, the figure is 1.22; as for GGACUACAUCAACCUGGAUTT against Mlf2, 0.25; as for CCUUUAAAGGGCAUAUUCATT against Clip1, 1.46.
As for GCUAAGACUCUUGAAUCAGTT against Zfp280d, the figure is 3.72 (active); as for GGAGCUAAAGCUGCUGAUUTT against S100g, -0.404.
As for GGCUCUUGCUUUAGUAUUCTT against Ly9, the z-score was 0.99.
Regarding CAUUGUCAUUCUAGUUGCATT against Olfr1251, the z-score was 0.64.
In the case of GGGACAUAUUGUUUCCCUUTT against Tmco5b it was 0.777.
In the case of GGGCAAAAUAUGAAAUACATT against Pate6 it was 2.92 (active); in that of CCAUGUUUAUGGCACGCUGTT against Postn, 0.536.
As for GGAUUUUCACAUUGCAUCUTT against Dmrtc1a, the figure is 1.49; as for GCGUAUAAGCUCAGUAGACTT against Phlpp1, 1.06.
Turning to CUCAAAAUCUGGUGAUAAATT against Adam34, the z-score was 2.66 (active).
In the case of CCUUCUGGAGUACAUAUCCTT against Trip6 it was 0.16.
Take GGCCUUCAGUCAAGCAUCATT against Myom1: the z-score was 0.906.
In the case of CCUAUCAAAUUAAAUGCGCTT against Muc13 it was -0.6; in that of GUCAAAGCACCAUUUGAGUTT against Vmn1r8, -0.842; in that of GCAAAUGAGAGGUCUGUUGTT against Olfr1024, -2.52 (active).
In the case of GGUAUCUACACCAAACUUATT against Klk1b5 it was 0.685; in that of GGUAGACUGUGAAAAUGACTT against Ldlr, -0.6; in that of GCGAAAGACGAUCAAAACCTT against Scn1a, 0.841.
As for GGCAAAGACGACCUCUCACTT against Vtcn1, the figure is -1.56; as for GGAACUUCCCUAUAGUGAATT against Hdac3, -1.52.
For the sequence GGGUGAGAUAAUUGAAAAGTT against Slc12a6, the z-score was 0.607.
In the case of GGAUCCUGUUAAGAUUAUCTT against Phykpl it was -0.0411; in that of GGCUGGUGCUGAAUAUCUUTT against Bnip5, 0.507; in that of CCAUAGGUAUCAUUGCAAGTT against Tas2r139, -2.16 (active).
GGAGCUAGACAAAACUAAATT against Vmn2r81: the z-score is -0.882.
As for CGAAGUUCCUGGAAAAUAUTT against Tbc1d7, the figure is -0.924.
For the sequence GGAUUGAAAGCUACUCGUGTT against Maf1, the z-score was 0.533.
As for CCAUAGUAUUGAUGUCUGCTT against Nat8f2, the figure is 0.363; as for GGCAUUUCGUGGAUCACCGTT against Mtg2, -1.56; as for GGUUUUAAAGCAUCUUCGUTT against Pard6g, -0.284.
In the case of GGUGCAAACUAAAAAUCUUTT against Enc1 it was 2.73 (active); in that of GGAUGAUCGGCACUAUAACTT against Otulin, 1.81; in that of CCACGGUUAUGAUGACGACTT against Dyrk1b, 1.89.
In the case of GGCUAACUUUAGUGAGGUATT against 3110070M22Rik it was 0.233.
On to CCCAUAACAUUGGUGAUUATT against Vmn1r235, for which the z-score was -0.205.
For the sequence GCUACAGAUUAGGGACAUATT against Pcdhb2, the z-score is 4.53 (active).
In the case of GGGCAAUUAUCUUUGUUAUTT against Olfr589 it was -0.0712; in that of CCAGAUUGUCACUUGCUACTT against Skint3, 1.25.
As for GCUUUCAUUAAGUCAGAUCTT against Flvcr2, the figure is 1.16; as for GGUCACAUUUAAUGUCACATT against Itgam, -0.789.
In the case of GGAAAGAUUGUACCAGUUGTT against Cmpk1 it was 2.58 (active).
On to GCAGUUUUGGGCAAUACCUTT against Olfr358, for which the z-score is 1.22.
As for GCCUGUCUCCUCAAUGCUUTT against Gm9903, the figure is -0.319.
